From PubChem
CHX counter = affects cycloheximide protein synthesis inhibition readout, counter-screen; max response, %; cell reporter, cycloheximide protein synthesis inhibition counterscreen; hit rate 12% among 300,000; in the data active = max response mostly above about 13%, no sharp cut-off; inactive = mostly below about 14%; note: read at 38.3 µM for the half of the compounds with a filed dose
AMA1-RON2 inh = disrupts binding of P. falciparum AMA1 to RON2; AlphaScreen AMA1-biotinylated RON2 peptide binding; Potency, µM (top dose mostly 58.2 µM), most hits filed as inhibitors; hit rate 0.2% among 360,000; note: nearly all actives have a fitted effect of over 45% in size
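AMA1 (3D7) with his tag at 25 nM final met compounds first, then biotinylated RON2 peptide at 25 nM; detection used donor plus acceptor beads, 10 µg/mL apiece, read by AlphaScreen after 30 min at room temperature.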
SARS PLP yeast = blocks SARS-CoV papain-like protease in a yeast assay. S. cerevisiae expressing SARS-CoV PLpro, growth rescue. Potency, µM (series often up to 32.9 µM), hits mostly activators. hit rate 0.19% among 330,000; calls by dose curve; note: nearly all actives have a fitted effect of over 55% in size
Pf growth 96h = P. falciparum growth inhibition at 96 hour, primary screen for plastid delayed-death inhibitors; P. falciparum luciferase reporter growth, 96 h; Potency, µM (doses to about 28.7 µM), hits mostly inhibitors; hit rate 6.9% among 320,000; AID 504834
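Erythrocytes infected with luciferase-expressing P. falciparum were dispensed at 2% hematocrit and 0.05% parasitemia (final), then incubated with compounds 96 hours at 37 C in 5% CO2. Luminescence after detection reagent addition reported growth.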
Pf growth 48h = inhibits P. falciparum growth in the first generation, 48 h; P. falciparum luciferase growth in erythrocytes, 48 h; Potency, µM (top dose mostly 28.7 µM), most hits filed as inhibitors; hit rate 5.9% among 310,000
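Luminescence readout; reporter = integrated firefly luciferase in P. falciparum. RBC culture at 2% hematocrit, 0.1% parasitemia final, 37 C/5% CO2; decreased signal taken as growth inhibition.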
Shiga inhibitor = inhibitors of Shiga toxin in Vero cells | Vero cells, Shiga toxin protein synthesis inhibition reporter | inhibition, % at 38.7 µM | hit rate 9.2% among 290,000 | AID 2315; in the data active = inhibition mostly above about 28%, no sharp cut-off; inactive = mostly below about 43%
Large screens that a line does not name were inactive. Shown are actives, neighbours in structure and some others; about 19% of the full set was active somewhere. Unless noted, calls come from the whole dose curve; as a rule, active = well fitted curve in the direction sought with a large enough effect; inconclusive = small, poorly fitted or top-dose-only effect, or another doubt; inactive = no such curve, though single readings can be large; an effect the other way counts as inactive or inconclusive.

COc1ccc2oc(C(=O)OCC(=O)Nc3ccc(C(=O)N(C)C)cc3)c(C)c2c1	CHX counter 17
Cc1ccccc1Cn1c(C)c(C(=O)NCc2ccc(Cl)c(Cl)c2)sc1=O	none (no result: CHX counter, SARS PLP yeast, Pf growth 96h, Pf growth 48h, Shiga inhibitor)
O=C(NC(=S)Nc1ccccc1O)c1cncc(Br)c1	none (no result: CHX counter, SARS PLP yeast, Pf growth 96h, Pf growth 48h, Shiga inhibitor)
CCOc1ccc2nc(NC(=O)Cn3[nH]c(=O)c4ccccc4c3=O)sc2c1	CHX counter 40.6, Pf growth 48h inconclusive, Shiga inhibitor 53.5
CCCCN1C(=O)c2ccc(C(=O)NC3=NCCS3)cc2C1=O	CHX counter 20 (no result: Pf growth 96h)
O=C(CSc1ccccc1)NC1CC1	none (no result: CHX counter, SARS PLP yeast, Pf growth 96h, Pf growth 48h, Shiga inhibitor)
COc1ccc(CNC(=O)c2cccc(N(C)C)c2)cc1	Pf growth 96h 1.9µM
CCCNC(=O)c1cn(CC)c2cc(N3CCN(C(=O)c4ccco4)CC3)c(F)cc2c1=O	Pf growth 96h 3.29µM, Pf growth 48h inconclusive
Cc1cc(NC(=O)c2ccc(C#N)cc2)on1	CHX counter 11
O=C(Nc1ccccc1Cl)c1cc(=O)c2ccccc2o1	CHX counter 30.1, Pf growth 96h 11.7µM (no result: Shiga inhibitor)
O=C1/C(=C/c2ccccn2)SC(=S)N1c1ccc(O)cc1	CHX counter 30, Shiga inhibitor 67
CN(C)S(=O)(=O)c1cccc(NC(=S)N/N=C/C2CC=CCC2)c1 (stereo not given)	Pf growth 96h inconclusive
O=C(c1cccc(F)c1F)N1CCCc2ccccc21	Pf growth 48h inconclusive (no result: Shiga inhibitor)
CCN(CC)S(=O)(=O)c1ccc(Cl)c(C(=O)NCC2CCCO2)c1 (stereo not given)	Pf growth 96h 10µM
C=CCc1c(C)[nH]c2c(OC)cccc2c1=S	Pf growth 48h inconclusive
O=C(/C=C/c1ccco1)Nc1ccccn1	CHX counter 36, Shiga inhibitor 43
COc1ccccc1-c1ccc2c(c1)C(C)(Cc1ccc(F)c(Cl)c1)C(=O)N2 (stereo not given)	none (no result: CHX counter, SARS PLP yeast, Pf growth 96h, Pf growth 48h, Shiga inhibitor)
Cc1ccc(CN(C)C(=O)CCc2nc3sc4c(c3c(=O)[nH]2)CCCC4)o1	Pf growth 96h inconclusive
C1=C(CCNC2=NCCCCC2)CCCC1	none
O=C1/C(=C/c2ccccc2F)SC(=S)N1CC(=O)N1CCCCC1c1cccnc1 (stereo not given)	Pf growth 96h 15µM
Cc1ccc(NC(=S)N2CC(C)OC(C)C2)cc1C (stereo not given)	Pf growth 96h inconclusive
Cc1cc(C(=O)Nc2c(C)nn(Cc3ccccc3Cl)c2C)no1	Pf growth 48h 2.62µM
CCOC(=O)c1[nH]c2ccccc2c1NC(=O)c1ccc(S(=O)(=O)N2CCOCC2)cc1	Pf growth 96h 15µM, Pf growth 48h inconclusive
O=C(CN1CCN(c2ccccc2O)CC1)Nc1cc([N+](=O)[O-])ccc1Cl	Pf growth 96h inconclusive, Pf growth 48h 9.28µM
Cc1nc(/C(N)=N/OC(=O)c2cccc(Cl)c2)c(C(F)(F)F)o1	CHX counter 11
Cc1ccccc1N=CC=C1OC(C)(C)C(C)(C)O1	Pf growth 48h 8.28µM
Cc1ccc(C)c(Nc2nc(-c3cccnc3)cs2)c1	CHX counter 24, Pf growth 48h inconclusive, Shiga inhibitor 111
Cc1ccc(NC(=O)C(c2ccccc2)N2CCN(CC(=O)N3CCOCC3)CC2)cc1 (stereo not given)	Pf growth 48h inconclusive (no result: CHX counter, Shiga inhibitor)
Cc1cc(=O)[nH]c(N2CCN(Cc3ccccc3)CC2)n1	none
COc1cccc(C(=O)Nc2ccc3c(c2)OC[C@H](C)N(CCc2ccccc2)C[C@@H](C)[C@@H](OC)CN(C)C3=O)c1	none (no result: CHX counter, SARS PLP yeast, Pf growth 96h, Pf growth 48h, Shiga inhibitor)
O=[N+]([O-])c1ncccc1OCc1ccccc1Br	none
S=c1[nH]c(-c2ccccc2)cn1/N=C/c1cccs1	CHX counter 32, Pf growth 96h 12µM, Pf growth 48h inconclusive, Shiga inhibitor 45
COc1ccc(NC(=O)COC(=O)/C=C/C(=O)OCC(=O)Nc2ccc(OC)c(Cl)c2)cc1Cl	none
COc1ccccc1NC(=O)CCn1c(=O)c2cccn2c2ccccc21	SARS PLP yeast inconclusive
N#Cc1ccccc1CSCCNC(=O)Cc1c(F)cccc1Cl	CHX counter 17
OC[C@H]1O[C@@H](n2cnc3c(Nc4ccccc4)ncnc32)[C@H](O)[C@@H]1O	Shiga inhibitor 108
COC(=O)c1cn(CC(=O)NCc2ccco2)c2ccccc12	CHX counter 15, Shiga inhibitor 50 (no result: Pf growth 96h)
CC(C)OC(=O)CSc1nc(N)c(C#N)cc1C#N	CHX counter 26.7, Shiga inhibitor 42.4
CC(C)(C)c1ccc(C(=O)Nc2ncn[nH]2)cc1	CHX counter 33, Shiga inhibitor 75
CCOC(=O)CCn1nc(-c2ccc(Cl)cc2)cc1N	CHX counter 20 (no result: Pf growth 48h)
CCO[C@H]1OC(C(=O)NCc2nc3ccccc3[nH]2)=C[C@@H](c2ccc3c(c2)OCO3)[C@@H]1CCCO	none (no result: CHX counter, SARS PLP yeast, Pf growth 96h, Pf growth 48h, Shiga inhibitor)
O=C(Nc1ccccc1Oc1cccnc1)C1CCCN(C/C=C/c2ccc(F)cc2)C1 (stereo not given)	SARS PLP yeast inconclusive, Pf growth 48h inconclusive
COc1ccccc1-n1c(C)cc(/C=C2/C(=N)N3C(=NC2=O)SN=C3S(C)(=O)=O)c1C	CHX counter 23.9, Pf growth 96h inconclusive, Pf growth 48h inconclusive, Shiga inhibitor 116.1
CN1CCN(c2ccc(Cl)cc2N)CC1	CHX counter 11
Cc1ccc(C(=O)N/C(=C\c2ccc(-c3ccccc3[N+](=O)[O-])o2)C(=O)NCCCN2CCOCC2)cc1	Pf growth 96h 2.9µM, Pf growth 48h 1.9µM
COC(=O)CCCC1=CC2=CC(=O)C(C)(OC(=O)c3cccs3)C(=O)C2=CN1Cc1ccco1 (stereo not given)	Pf growth 96h inconclusive, Pf growth 48h inconclusive
CCC(c1nnnn1Cc1ccco1)N1CCN(c2cc(Cl)ccc2C)CC1 (stereo not given)	Pf growth 96h 1.47µM, Pf growth 48h inconclusive
O=[N+]([O-])c1nn(-c2ccc3c(c2)OCCO3)n(O)c1=NC1CCCC1	CHX counter 32, Shiga inhibitor 42 (no result: Pf growth 48h)
O=C(O)Cc1ccc(NC(=O)Nc2ccc3c(c2)OCO3)cc1	CHX counter 35, Shiga inhibitor 47
O=C(CCCCCNC(=O)N1CCn2c1nc1ccccc12)NCc1ccccc1	Pf growth 96h inconclusive, Pf growth 48h inconclusive
CSc1nnc(-c2cc3c(s2)-c2ccccc2CC3)o1	CHX counter 24.8, Shiga inhibitor 79.8
COc1ccc(NC(=O)C2CCCN2S(=O)(=O)c2ccc(Cl)cc2)cc1 (stereo not given)	none
